Active and inactive are the calls of the source.
Assays:
[1] = test system: Human papillomavirus type 1a protein E7 (residues 44-93); assay: small molecules binding HPV E7 44-93 – biochemical, small-molecule microarray, residues 44-93, 635 nm fluorescence, primary screen (AID 1108); conditions: fluorescence 635 nm, higher = more signal;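 note: E7 fragment applied at 1 µg/mL in TBST for 1 h at 4 C; score combines spot fluorescence with its signal to noise ratio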
[2] = hepatitis C replication reporter changes, two-sided – Huh7 cells, luciferase reporter, HCV replication inhibitor project, primary screen (AID 1109); conditions: Huh7 HCV replicon luciferase reporter, 48 h; higher = more signal;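 note: huh7 hepatoma cells harbouring a luciferase neomycin HCV replicon reporter; luciferase luminescence as measure of HCV replicon replication; test concentration not given here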
[3] = target: Left-right determination factor 2 (Homo sapiens) (UniProt O00292); assay: small molecules binding LEFTY2 protein – biochemical, small-molecule microarray, 635 nm fluorescence scan, primary screen (AID 1110); conditions: higher = more signal
[4] = target: Calmodulin-1 (Homo sapiens) (UniProt P0DP23); assay: small molecules binding calmodulin-1 with EGTA – biochemical, small-molecule microarray, Cy5-labelled CALM1, profiling panel (AID 1111); conditions: Cy5-CALM1 binding fluorescence, higher = more signal;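 note: labelled calmodulin applied in Tris saline Tween buffer holding calcium plus EGTA and DTT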
[5] = target: Calmodulin-1 (Homo sapiens) (UniProt P0DP23); assay: small molecules binding Ca-loaded calmodulin-1 – biochemical, small-molecule microarray, Cy5-labelled CALM1, plus calcium, artefact control for SMM control-protein annotation, profiling panel (AID 1112); conditions: Cy5-CALM1 binding fluorescence, higher = more signal;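 note: score merges spot fluorescence with signal to noise from triplicate slides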
[6] = probe aWnt5a binding to arrayed compounds – biochemical, biotinylated probe, 635/667 nm fluorescence, primary screen (AID 1113); conditions: small-molecule microarray, higher = more signal;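 note: score merges 667 nm fluorescence intensity with signal-to-noise per printed feature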
[7] = probe aShh binding to arrayed compounds – biochemical, biotinylated probe, 635/667 nm fluorescence, primary screen (AID 1114); conditions: small-molecule microarray, higher = more signal;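 note: probe is biotin-labelled aShh protein from a stem cell growth factor screen; measures binding of labelled protein to compounds printed on the slide; score merges feature fluorescence at 667 nm with signal-to-noise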
[8] = probe aNog binding to arrayed compounds – biochemical, biotinylated probe, 635/667 nm fluorescence, primary screen (AID 1115); conditions: small-molecule microarray, higher = more signal;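 note: probe is biotinylated aNog protein used at 0.15 µg/mL for 1 h at 4 C; z-score combines 667 nm fluorescence of each spot with its signal to noise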
[9] = target: Torsin-1A-interacting protein 1 (Homo sapiens) (UniProt Q5JTV8); assay: compound microarray binding of lysate hLAP1 – cell lysate, small-molecule microarray, COS7 lysate, 635/667 nm fluorescence, primary screen (AID 1116); conditions: 635 nm fluorescence, higher = more signal
[10] = target: Alpha-bungarotoxin (Bungarus multicinctus) (UniProt P60615); assay: compounds binding labelled alpha-BTX control protein – biochemical, small-molecule microarray, Alexa647 label, 635/667 nm fluorescence, artefact control for SMM control protein annotation, profiling panel (AID 1117); conditions: alpha-BTX-A647 binding fluorescence, higher = more signal
Albumin (Bos taurus) = Albumin (Bos taurus) (UniProt P02769); assay: compounds binding labelled BSA control protein – biochemical, small-molecule microarray, Alexa647 label, 635/667 nm fluorescence, artefact control for SMM control protein annotation, profiling panel (AID 1118); conditions: BSA-A647 binding, fluorescence 635 nm, higher = more signal;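 note: score merges 667 nm emission intensity and signal-to-noise per printed compound spot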
[11] = probe aXIP binding to arrayed compounds – biochemical, NeuroSMM set, 635/667 nm fluorescence, primary screen (AID 1119); conditions: small-molecule microarray, higher = more signal, called active from +8 up or from −8 down;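 note: probe is the protein aXip251-270 applied at 1 µg/mL to compound-printed slides; binding of probe to printed compounds measured as 667 nm fluorescence plus signal to noise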
[12] = probe aNOTCH3 binding on compound microarray – biochemical, small-molecule microarray, 635/667 nm fluorescence, primary screen (AID 1120); conditions: higher = more signal;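 note: probe is a biotin-tagged antibody raised against NOTCH3 rather than NOTCH3 protein; score merges spot fluorescence near 667 nm with spot signal to noise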
[13] = probe aNOTCH2 binding on compound microarray – biochemical, small-molecule microarray, 635/667 nm fluorescence, primary screen (AID 1121); conditions: higher = more signal;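 note: score merges feature fluorescence read at 667 nm with its signal to noise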
[14] = target: Carbonic anhydrase 2 (Homo sapiens) (UniProt P00918); assay: compounds binding carbonic anhydrase 2 – biochemical, small-molecule microarray, Alexa647-labelled CAII, profiling panel (AID 1122); conditions: CAII-A647 binding fluorescence, higher = more signal
[15] = COS7 lysate on small-molecule microarray, probe aHis, 635 nm (AID 1123); conditions: COS7 cell lysate, fluorescence, higher = more signal;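 note: z-score combines 667nm fluorescence intensity with signal-to-noise per printed compound spot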
[16] = probe aLAP1 signal on lysate-treated microarray – cell lysate, small-molecule microarray, COS7 lysate, primary screen (AID 1124); conditions: probe aLAP1, fluorescence, higher = more signal;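 note: lysate comes from COS7 cells expressing LAP1 and is applied at 0.3 µg/mL; score merges spot fluorescence near 667 nm with signal-to-noise over triplicate slides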
Sam68 (KHDRBS1) = assay: compounds binding KHDRBS1 protein – biochemical, small-molecule microarray, 635 nm fluorescence, primary screen (AID 1125); conditions: higher = more signal;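 note: score merges 667 nm channel intensity with signal to noise over triplicate slides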
[17] = test system: Chordin-like protein 2 (CHRDL2); assay: compounds binding chordin-like 2 – biochemical, small-molecule microarray, 635 nm fluorescence, primary screen (AID 1126); conditions: fluorescence 635 nm, higher = more signal;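 note: printed compound slides probed with Chrdl2 protein at 4 µg/mL for 1 h at 4 C; score merges 667 nm emission intensity with signal to noise over three replicate slides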
[18] = target: Concanavalin-A (Canavalia ensiformis) (UniProt P02866); assay: compounds binding concanavalin A lectin – biochemical, small-molecule microarray, Alexa647 label, 635 nm, artefact control for SMM control protein annotation, primary screen (AID 1127); conditions: ConA-A647 binding fluorescence, higher = more signal;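 note: z combines 667 nm emission intensity with signal-to-noise across three replicate slides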
Concanavalin-A (Canavalia ensiformis), sequence (P02866 whole entry, looked up): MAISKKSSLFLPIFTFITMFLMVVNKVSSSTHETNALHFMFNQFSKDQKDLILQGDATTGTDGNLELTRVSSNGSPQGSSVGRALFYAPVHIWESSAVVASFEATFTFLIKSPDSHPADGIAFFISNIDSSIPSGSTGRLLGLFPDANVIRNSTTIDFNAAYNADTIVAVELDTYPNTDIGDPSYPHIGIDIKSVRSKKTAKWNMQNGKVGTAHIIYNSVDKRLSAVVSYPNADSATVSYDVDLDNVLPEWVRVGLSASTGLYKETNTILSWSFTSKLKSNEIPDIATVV

Torsin-1A-interacting protein 1 (Homo sapiens), sequence (Q5JTV8 whole entry, looked up): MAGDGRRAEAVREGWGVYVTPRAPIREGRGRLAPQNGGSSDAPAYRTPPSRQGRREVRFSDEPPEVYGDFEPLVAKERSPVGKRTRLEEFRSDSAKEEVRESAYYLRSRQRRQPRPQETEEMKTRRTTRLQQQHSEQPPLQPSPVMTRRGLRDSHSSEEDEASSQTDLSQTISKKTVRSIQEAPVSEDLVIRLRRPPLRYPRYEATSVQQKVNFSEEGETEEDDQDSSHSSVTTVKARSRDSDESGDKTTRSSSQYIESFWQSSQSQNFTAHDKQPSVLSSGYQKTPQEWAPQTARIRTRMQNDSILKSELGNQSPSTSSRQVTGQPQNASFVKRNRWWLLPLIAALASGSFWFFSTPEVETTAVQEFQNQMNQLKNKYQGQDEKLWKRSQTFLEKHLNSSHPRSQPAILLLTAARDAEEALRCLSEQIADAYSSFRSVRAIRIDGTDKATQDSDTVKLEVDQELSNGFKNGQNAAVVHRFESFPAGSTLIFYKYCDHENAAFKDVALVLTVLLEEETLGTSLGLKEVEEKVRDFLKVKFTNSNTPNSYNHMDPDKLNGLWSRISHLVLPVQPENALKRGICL
Alpha-bungarotoxin (Bungarus multicinctus), sequence (P60615 whole entry, looked up): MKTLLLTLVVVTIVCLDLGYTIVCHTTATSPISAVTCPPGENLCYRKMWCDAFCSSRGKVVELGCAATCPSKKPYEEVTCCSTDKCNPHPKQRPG
Albumin (Bos taurus), sequence (P02769 whole entry, looked up): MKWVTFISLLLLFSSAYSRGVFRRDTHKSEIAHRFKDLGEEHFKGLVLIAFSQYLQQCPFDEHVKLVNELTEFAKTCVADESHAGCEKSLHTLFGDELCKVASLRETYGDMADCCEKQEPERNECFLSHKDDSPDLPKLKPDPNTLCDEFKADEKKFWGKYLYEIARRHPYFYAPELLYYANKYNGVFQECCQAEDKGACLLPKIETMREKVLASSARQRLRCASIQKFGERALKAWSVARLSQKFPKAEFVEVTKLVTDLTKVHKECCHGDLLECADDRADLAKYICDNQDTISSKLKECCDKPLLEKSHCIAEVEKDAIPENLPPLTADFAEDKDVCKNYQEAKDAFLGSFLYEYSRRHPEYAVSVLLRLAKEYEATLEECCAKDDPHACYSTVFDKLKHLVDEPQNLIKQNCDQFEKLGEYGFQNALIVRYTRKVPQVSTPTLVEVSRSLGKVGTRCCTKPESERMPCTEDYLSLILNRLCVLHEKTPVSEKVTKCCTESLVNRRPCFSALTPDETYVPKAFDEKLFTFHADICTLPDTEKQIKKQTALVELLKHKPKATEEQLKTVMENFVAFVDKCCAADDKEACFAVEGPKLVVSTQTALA
Left-right determination factor 2 (Homo sapiens), sequence (O00292 whole entry, looked up): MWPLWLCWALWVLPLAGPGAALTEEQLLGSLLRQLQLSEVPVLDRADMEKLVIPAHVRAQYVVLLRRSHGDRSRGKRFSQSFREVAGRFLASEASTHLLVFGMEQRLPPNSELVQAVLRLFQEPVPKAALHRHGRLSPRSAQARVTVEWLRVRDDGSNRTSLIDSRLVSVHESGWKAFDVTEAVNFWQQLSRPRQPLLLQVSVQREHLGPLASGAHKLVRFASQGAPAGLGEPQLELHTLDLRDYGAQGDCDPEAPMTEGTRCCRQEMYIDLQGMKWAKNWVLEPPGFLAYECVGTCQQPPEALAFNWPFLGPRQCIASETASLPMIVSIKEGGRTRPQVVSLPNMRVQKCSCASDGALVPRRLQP

Row | Compound | composite z-score [1] | z-score [2] | composite z-score [3] | composite z-score [4] | composite z-score [5] | composite z-score [6] | composite z-score [7] | composite z-score [8] | composite z-score [9] | composite z-score [10] | composite z-score (Albumin (Bos taurus)) | composite Z-score [11] | composite z-score [12] | composite z-score [13] | composite z-score [14] | composite z-score [15] | composite z-score [16] | composite z-score (Sam68 (KHDRBS1)) | composite z-score [17] | composite z-score [18]
1 | Cc1ccc(S[C@]2(C(=O)O)CC(=O)N(C3Cc4ccccc4C3)[C@@H]2c2ccc(CO)cc2)cc1 | 0.0922 | -0.0907 | -1.07 | 0.967 | 1.1 | 0.0077 | -0.0322 | 0.649 | 0.0148 | 0.0125 | 0.0322 | 0.736 (inactive) | -0.102 | -0.057 | 0.727 | 2.65 | 0.826 | 0.667 | -1.8 | -0.458
2 | CN1C(=O)C2C=CC(C(O)c3cccc(O)c3)N(Nc3ccccc3)C2C1=O (stereo not given) | -0.286 | 0.359 | 0.13 | -0.185 | -0.09 | 0.0597 | 1.72 | 0.582 | 0.203 | 0.041 | 0.976 | 0.501 (inactive) | 0.17 | -0.14 | 0.552 | 0.247 | -0.279 | -0.172 | -0.246 | 0.312
3 | C#CCN([C@@H](Cc1ccc(O)cc1)C(=O)OC)[C@@H](/C=C/C1CC1)[C@H](O)Cc1ccccc1 | -0.184 | -3 | -0.0906 | -0.634 | -1.04 | -0.0425 | -0.223 | -0.407 | 0.0583 | -0.0345 | -0.865 | -0.0582 (inactive) | -0.0567 | -0.172 | -0.303 | 0.071 | 0.0995 | -0.0361 | 0.523 | -0.58
4 | CC(C)(C)OC(=O)CC[C@@]1(C(=O)NCc2ccccc2)N=C(c2ccc(OCCCO)cc2)O[C@@H]1c1ccccc1N=[N+]=[N-] | 0.912 | -0.339 | 0.529 | 1.15 | 0.493 | 0.112 | 0.232 | 1.9 | 0.899 | 2.1 | 0.952 | 0.399 (inactive) | 0.66 | 0.115 | 0.73 | 2.97 | 0.935 | 1.29 | 0.134 | 1.04
5 | COC(=O)C(CC#Cc1ccc2c(c1)[C@]1(C(=O)N2)[C@H](C(=O)N2CCN(c3ncccn3)CC2)[C@H]2C(=O)O[C@H](c3ccccc3)[C@H](c3ccccc3)N2[C@@H]1c1ccc(OCCO)cc1)C(=O)OC | 1.45 | -1.7 | 0.839 | 0.918 | 0.245 | -0.0792 | -0.144 | 0.0574 | 0.624 | 2.21 | 0.535 | -0.425 (inactive) | 0.207 | -0.0821 | 0.259 | 1.41 | -0.192 | 1.3 | 0.621 | 1.07
6 | C=C(COC)C(=O)CC[C@@H](OC(=O)c1cccnc1)c1ccc(OCCO)cc1 | 0.757 | -2.9 | 0.659 | -0.299 | -0.804 | -0.0944 | -0.237 | 0.678 | 0.975 | 0.661 | -0.283 | 0.517 (inactive) | 0.176 | 0.0362 | 0.751 | 1 | 0.211 | 0.629 | 1.12 | 0.388

Reference: PubChem BioAssay
